PubChem BioAssay (NCI)
About 83,000 compounds went through this panel and 20% of them were active in at least one assay; those are over-represented in the sample as a whole.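 Cell lines were cultured in 96-well plates, exposed to a single compound concentration, and assessed for percent growth 48 hours later.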 Active and inactive are the calls of the source. The calls were made as follows: active = growth percent below 10; inactive = the rest.

Legend:
Assay in all cases: NCI-60 one-dose screen, 48 h (100 = growth as untreated, 0 = no growth, -100 = all killed)
Conditions in all cases: 10 µM unless noted
[1] = tested on: NCI-H23 lung
[2] = tested on: NCI-H226 lung
[3] = tested on: NCI-H322M lung
[4] = tested on: HOP-62 NSCLC
[5] = tested on: NCI-H460 lung
[6] = tested on: HOP-92 NSCLC
[7] = tested on: NCI-H522 lung
[8] = tested on: A549/ATCC NSCLC
[9] = tested on: 786-0 renal
[10] = tested on: COLO 205 colon

Measured: growth

CCOC(=O)c1cc2c(n1C)-c1nc(NC(C)=O)sc1CCC2
inactive: [1] 76.1% | [2] 69.1% | [3] 76.2% | [4] 74.6% | [5] 95.5% | [6] 48.4% | [7] 60.9% | [8] 64.8% | [9] 84.6% | [10] 96.4%

N#Cc1nc(-c2ccc(Cl)cc2)oc1S(=O)(=O)N1CCN(c2ccc(F)cc2)CC1
inactive: [1] 88.6% | [2] 94.9% | [3] 94% | [4] 96.4% | [5] 104% | [6] 99.3% | [7] 65.9% | [8] 98.6% | [9] 99.5% | [10] 102%

OCCn1cc(-c2nc(-c3c[nH]c4ncccc34)cs2)c2ccccc21
inactive: [1] 71.9% | [2] 58% | [3] 74.8% | [4] 74.7% | [5] 78.6% | [6] 58% | [7] 58.6% | [8] 77.5% | [9] 95.1% | [10] 85.9%

Nc1c(C(=O)Nc2ccncc2)sc2nc3c(cc12)C(O)CCC3 (stereo not given)
inactive: [1] 93.3% | [2] 90.2% | [3] 84.1% | [4] 98.7% | [5] 102% | [6] 88.2% | [7] 78.8% | [8] 91.9% | [9] 93.8% | [10] 113%

CC(C)c1ccc(C(=O)Nc2sc3c(c2C(N)=O)CCC(=O)C3)cc1
inactive: [2] 50.9% | [3] 69.4% | [4] 26.2% | [8] 16.8% | [9] 19.7%
active: [1] -7.38% | [5] 1.37% | [6] -32% | [7] -55.8% | [10] -43.6%

CCOC(=O)c1c(NC(=O)c2cccc(C(F)(F)F)c2)sc2c(CN(C)C)c(O)ccc12
inactive: [1] 93.1% | [2] 101% | [3] 70.9% | [4] 96.7% | [7] 71.9% | [8] 60.8% | [9] 12.1% | [10] 19%
active: [5] 2.61% | [6] -1.17%

NS(=O)(=O)c1ccc(N=Nc2c(O)n(Cc3ccccc3)c3ccc(Cl)cc23)cc1
inactive: [1] 91.2% | [2] 34.1% | [3] 84% | [4] 64.3% | [5] 64.9% | [6] 97.8% | [7] 69.1% | [8] 82.9% | [9] 48% | [10] 94.3%

CCCCCCC12CCC(=O)N1CCc1cncn12 (stereo not given)
inactive: [1] 108% | [2] 99.8% | [3] 109% | [4] 100% | [5] 105% | [6] 113% | [7] 90% | [8] 95.3% | [9] 112% | [10] 106%

O=C(NNC(=O)c1ccc(NC(=O)c2ccccn2)cc1)Nc1ccc([N+](=O)[O-])cc1
inactive: [1] 106% | [2] 94.2% | [3] 95.7% | [4] 96.1% | [5] 107% | [6] 96.7% | [7] 100% | [8] 100% | [9] 96.5% | [10] 114%

O=C(CN1CCCCC1)Nc1nc(-c2cc3ccccc3oc2=O)cs1
inactive: [1] 109% | [2] 88.3% | [3] 93.9% | [4] 96.2% | [5] 103% | [6] 98.7% | [7] 93.6% | [8] 102% | [9] 95.4% | [10] 116%

COc1ccc(C/C(C)=C(\c2ccc(Cl)cc2)c2ccc(OCCN3CCCCC3)cc2)cc1
inactive: [1] 91.9% | [2] 86.5% | [3] 96.7% | [4] 102% | [5] 101% | [6] 87.9% | [7] 87.3% | [8] 98.1% | [9] 93.8% | [10] 95.3%

C[C@@H](CO)[C@@H]1CCC=C2CC[C@]3(C)[C@H](CC[C@@H]4[C@@]5(C)CCCNC(C)(C)[C@@H]5CC[C@]43C)[C@H]21
active: [5] -67.1% | [10] -56.8%
inactive: [1] 67.9% | [2] 94.6% | [3] 78.3% | [4] 91.1% | [6] 75.7% | [7] 82.1% | [8] 47% | [9] 70%

Cc1ccc2c(n1)C(=O)C(Br)=C(CC(C)C)C2=O
inactive: [1] 98.6% | [2] 97.2% | [3] 96.5% | [4] 97.1% | [5] 105% | [6] 80.4% | [7] 67.7% | [8] 90.8% | [9] 96.3% | [10] 78.5%

O=C(c1ccncc1)N1N=C(c2ccc(Cl)cc2)C[C@H]1c1cn(-c2ccccc2)nc1-c1ccccc1
inactive: [1] 91.5% | [2] 89.9% | [3] 92.7% | [4] 92.8% | [5] 88.2% | [6] 67% | [7] 96.1% | [8] 81.7% | [9] 97.9% | [10] 119%

Cc1ccc(C[P+](c2ccccc2)(c2ccccc2)c2ccccc2)cc1
active: [1] -9.16% | [5] 3.04% | [6] -0.267% | [10] -15.5%
inactive: [2] 16.1% | [3] 38.8% | [4] 13.5% | [7] 10.3% | [8] 26.9% | [9] 25.6%

CC(C)(C)[Si](C)(C)OC1[C@@H](CNC(=O)NC(=O)NC(N)=O)O[C@@H](n2cnc3c(NC(=O)Nc4ccccc4)ncnc32)[C@H]1O[Si](C)(C)C(C)(C)C (stereo not given in full)
inactive: [1] 75.4% | [2] 69.4% | [3] 87.1% | [4] 71% | [5] 27.4% | [6] 92% | [7] 43.3% | [8] 44.1% | [9] 90.9% | [10] 54.3%
